PubChem BioAssay AID624301 (The Scripps Research Institute Molecular Screening Center, 2012)
The source made the active and inactive calls.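 Rule for the calls: active = relative activity ratio in the reporter plus Dax-1 wells above 5 or under 0.1 at any tested dose; inactive = ratio stays between 0.1 and 5 at every dose.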

Assay: DAX1 inhibitors in Gal4 CAT reporter cells – cell-based, CAT activity, absorbance, powder samples, DAX1 inhibitor project, dose response (AID 624301)
Conditions: HEK293 Gal4-DAX1 CAT reporter, ELISA absorbance, CAT reporter alone; at 100 µM (top of the series)

Cn1c(=O)n(C)c2cc(C(=O)Nc3ccc4c(c3)OCCO4)ccc21
relative activity ratio, higher = derepression: 0.59 (active)

Cn1c(=O)n(C)c2cc(C(=O)Nc3ccc4c(c3)OCO4)ccc21
relative activity ratio, higher = derepression: 0.92 (active)
